Experiment: blood-stage malaria parasite viability loss – strain 3D7, DAPI fluorescence, 100 nL, primary screen (AID 1184);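 also: parasites grown inside human red blood cells in medium with human serum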
Conditions: P. falciparum 3D7 growth, 3 d, higher = more signal

Compared with `COC(=O)NCC=Cc1nc(CCC=CC(=O)O[C@H]2CC3CC(=O)O[C@@H](C=CCC(C)C)C[C@@H]4CC[C@H](C)[C@@H](C[C@@H](OC)C[C@H](C2)O3)O4)co1`, `CCCc1cc2c(n1Cc1ccc(C)cc1)C(C)C1CN(C(=O)c3ccccc3)C(C)(C(=O)OC)C21` (centres undefined) is higher in z-score: -1.65 for the first, -0.0901 for the second.

Compared with `CN1CCC(c2ccc(CO)cc2)=CC1c1cccs1` (centres undefined), `OCc1ccc(C2=CC(c3cccs3)N(Cc3cccc(OC(F)(F)F)c3)CC2)cc1` (centres undefined) is lower in z-score: -1.99 for the first, -3.09 for the second.

Going from `CCOC(=O)[C@H]1CC=C2C(=O)Oc3ccccc3[C@@H]21` to `CCOC(=O)[C@H]1CC=C2C(=O)Oc3ccc(Br)cc3[C@@H]21`, the z-score rises from -0.654 to -0.5.

First: CN1CCc2nc(CO)c(CO)cc2C1
Second: CCc1cc2c(nc1CC)CCN(CCC(C)=NOC)C2
The z-score of the first is higher: -0.221 for the first, -1.21 for the second.

First: C[C@@H]1OC=C2[C@@H](O)[C@H]3O[C@H]3C(=O)[C@]23[C@H]1[C@H]1C2=C([C@@H](O)[C@H]4O[C@H]4C2=O)[C@@H]3O[C@@H]1C
Second: COC(=O)[C@H]1[C@@H](O)[C@@]2(O)c3c(OC)cc(OC)cc3O[C@@]2(c2ccc(OC)cc2)[C@@H]1c1ccccc1
The z-score of the first is higher: 0.487 for the first, -1.26 for the second.

Compared with `COC(=O)[C@H]1C(=O)c2ccccc2O[C@@](C(=O)OC)(c2ccccc2)[C@@H]1c1ccccc1`, `C=C(CC1(C(C)NP(=O)(c2ccccc2)c2ccccc2)CC1)c1ccccc1` (centres undefined) is higher in z-score: -1.6 for the first, -1.1 for the second.

Compared with `CCCC=C(CCC)[C@@H](NP(=O)(c1ccccc1)c1ccccc1)c1ccccc1`, `CCCC[C@@H]1C[C@H]1[C@@H](NP(=O)(c1ccccc1)c1ccccc1)c1ccc(Cl)cc1` is higher in z-score: -0.81 for the first, 0.0345 for the second.

From PubChem BioAssay
